Source: PubChem BioAssay AID686979 (National Center for Advancing Translational Sciences (NCATS), 2013)
Hit rate of the full screen: of about 420,000 compounds, about 50,000 (12%) were called active. Roughly 26% stayed inconclusive and do not appear here. The sample as a whole holds a higher share of actives than the screen did. Unmarked numbers belong to inactive results. The call rests on the fitted dose curve; in most records, active means well fitted inhibition curve with a large enough effect; inconclusive means small, poorly fitted or top-dose-only effect; inactive means flat fitted curve, though single readings scatter.

experiment: qHTS for Inhibitors of human tyrosyl-DNA phosphodiesterase 1 (TDP1): qHTS in cells in presence of CPT; details: chicken DT40 Tdp1-/-;hTDP1 cells + 20 nM CPT, ATP luminescence, 48 h; series mostly up to 46.2 µM; activity change, negative = growth inhibition: at the top concentration; further: nearly all actives have a fitted effect of over 55% in size
Summary of the method: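 Chicken DT40 Tdp1-/- cells stably complemented with human TDP1 were seeded at 400 cells/well in medium containing 20 nM camptothecin, exposed to pin-transferred compounds, and grown at 37 °C for at least 48 hr. Viability was read as ATP luminescence.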
On the % scale 0 is the no-effect control and ±100 the full control effect; potency means the concentration at half of the fitted maximal effect.

SMILES	activity change, negative = growth inhibition	Potency
CC1CCN(C(=O)CCc2nnc3ccc(NCc4ccco4)nn23)CC1	-29.9%	–
CCOC(=O)c1ccccc1NC(=O)c1c(N)n(C)c(=O)[nH]c1=O	-25.9%	–
O=C(CCn1c(SCC(=O)c2ccccc2)nc2ccccc2c1=O)NCc1ccc(F)cc1	-4.07%	–
O=C(C1CCN(Cc2ccc(Cl)cc2)CC1)N1CCN(Cc2ccc3c(c2)OCO3)CC1	–	23.1 µM (active)
O=C(c1ccc(Br)cc1)N(Cc1cccs1)c1ccc(F)cc1	-0.898%	–
COc1ccc(CC(=O)NCc2nnc(SCC(=O)Nc3nccs3)n2C)cc1	-10.1%	–
CC(=O)c1nn(-c2ccc(OC(F)(F)F)cc2)nc1Nc1ccccc1	-15.7%	–
CCC1CN(CCNC(=O)c2cccnc2C)Cc2cc(OC)ccc2O1 (stereo not given)	21.1% [at 9.04 µM]	–
COc1cccc(-c2coc3cc4oc(=O)c(CC(=O)O)c(C)c4cc23)c1	0.503%	–
Cc1nc(Cl)cc(N/N=C/c2ccccc2)n1	-13%	–
COc1cc(OC)nc(NC(=O)CCl)n1	–	14.6 µM (active)
COc1ccc(-c2csc(N3CCN(Cc4ccc5c(c4)OCO5)CC3)n2)cc1	-5.07%	–
COc1ccc(N(CC(=O)Nc2cccc3ccccc23)S(C)(=O)=O)c(OC)c1	-13.2%	–
O=C(CNS(=O)(=O)c1ccc2c(c1)OCCCO2)N1CCN(c2ccc(F)cc2)CC1	–	20.6 µM (active)
CC(C)C1C(=O)N(Cc2cn(CCC3OCCO3)nn2)CCS(=O)(=O)N1Cc1ccc(-c2ccccc2C(F)(F)F)cc1 (stereo not given)	–	13 µM (active)
CCOC(=O)CSc1nc2ccc(C)cc2[nH]1	-1.71%	–
CC(=O)NC1=NN(C(C)=O)C(C)(c2ccc(Cl)s2)S1 (stereo not given)	–	6.51 µM (active)
CCOC(=O)/C=c1\s/c(=C\c2ccccc2OC)c(=O)n1CC(=O)N1CCOCC1	-24.5%	–
N=C1C(c2nc3ccccc3[nH]2)=C(O)CN1NC(=O)c1c[nH]c2ccccc12	4.83%	–
COc1ccccc1/C=C/C(=O)OCC(=O)NC1CCCCCC1	-22.8%	–
CN(C(=O)COC(=O)Cc1ccccc1[N+](=O)[O-])C1CCS(=O)(=O)C1 (stereo not given)	4.83%	–
NS(=O)(=O)c1ccc(NC(=O)COc2ccc(S(=O)(=O)NC3CCCCC3)cc2)cc1	-27.9%	–
COC(=O)CNC(=O)c1cc(-c2ccncc2)nc2ccccc12	16.5%	–
Cc1[nH]c2ccccc2c1/C=N\NC(=O)Cn1nnc(-c2ccccc2)n1	-15.7%	–
O=C(CSc1ncn[nH]1)N/N=C/c1ccc(F)cc1	0.0663%	–

SMILES	activity change, negative = growth inhibition	Potency
CCc1ccc2[nH]c(=O)c(Cc3ccccc3)c(O)c2c1	-29.7%	–
Cc1cc(OCCCN2CCN(Cc3ccccc3)CC2)ccc1[N+](=O)[O-]	–	23.1 µM (active)
O=C(NC1CCCCC1)C1c2ccccc2C(=O)N1Cc1ccco1 (stereo not given)	1.87%	–
CCc1nc2c(OCCOc3ccccc3)cccn2c1N(C)C(=O)c1ccc(OC)cc1	–	29.1 µM (active)
O=C(c1cccs1)N1CCN(Cc2ccc3c(c2)OCO3)CC1	-18.3%	–
COc1ccccc1CN1CC2(CCN(S(=O)(=O)c3ccccc3)CC2)C1	-28.8%	–
O=C(Nc1ccc(F)cc1)N1CCN(c2ccc(F)cc2)CC1	19.6%	–
COc1cc(Cl)c(C)cc1NC(=O)CN1CCCCCC1	0.785%	–
CCCCOc1ccc(C(=O)NN2CCN(C)CC2)cc1	-8.94%	–
Cc1ccc(S(=O)(=O)N(Cc2cc3ccccc3[nH]c2=O)CC2CCCO2)cc1 (stereo not given)	-17.1%	–
CCC(C)Cn1c(O)cc2nn(-c3nc4ccccc4s3)c(=O)c-2c1C (stereo not given)	–	14.6 µM (active)
O=C(O)C1CCCN1S(=O)(=O)c1ccc(Br)cc1 (stereo not given)	6.77%	–
S=C(Nc1ccc(Br)cc1Cl)NC1CCN(Cc2ccccc2)CC1	–	18.4 µM (active)
COc1cccc2sc(N(CCCN(C)C)C(=O)C(c3ccccc3)c3ccccc3)nc12	–	20.6 µM (active)
Cc1cccc(C)c1-n1nnnc1C1(C)CCC(=O)N1CCOc1ccccc1 (stereo not given)	-22.9%	–
CC(Oc1cccc(Cl)c1)C(=O)Nc1ccc(S(=O)(=O)Nc2ncccn2)cc1 (stereo not given)	-22.1%	–
CC(=O)Nc1cccc(Nc2ccc(C#N)cc2)c1	-39.3%	–
Cc1cccc(NC(=S)N2CCC(O)CC2)c1C	5.79%	–
C=CCn1cc(C(=O)NCc2ccc(Cl)cc2)c(=O)c2cc(S(=O)(=O)N(CC)CC)ccc21	–	20.6 µM (active)
COc1ccc(C)cc1S(=O)(=O)N1CCN(S(=O)(=O)c2cc(C(=O)O)ccc2C)CC1	-0.611%	–
O=C(c1cc2cc(Br)cc(Br)c2oc1=O)N1CCOCC1	1.58%	–
Cc1cc(-c2ccccc2)n2nc(-c3ccccc3)cc2n1	-2.08%	–
COCCNC(=O)C(c1ccc(C)cc1)N(C(=O)CCC(=O)Nc1ccccn1)c1cccc(C)c1 (stereo not given)	-11%	–
Cc1nnc(NCCO)c2ccccc12	-21.7%	–
O=C(CN1C(=O)CCn2nc(-c3ccccc3)cc21)NCc1ccccc1	–	inactive
